Test results from PubChem BioAssay (NCI).
Where “and” joins values, the source holds several entries; their conditions need not be identical. Equal entries are not always repeated. This is part of a sample that, as a whole, favours compounds with a hit. Of some 79,000 tested, about 15% had one in any assay. Where a structure was tested more than once in an assay, its records may differ in their call. Calls of active or inactive are those of the source. Cut-off read from the data, not from the text of the source: active = growth inhibition above about 70%; inactive = the rest.

Experiments:
[1] = NCI Yeast Anticancer Drug Screen. Data for the rad52 strain (AID 147);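 note: 0% = growth of vehicle-treated control cultures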; details: S. cerevisiae rad52 mutant growth inhibition, stronger effect = higher value
Summary of the method: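 Inhibition of yeast growth, referenced to vehicle controls, was the measured output for a strain with defective DNA damage repair.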

[2] = NCI Yeast Anticancer Drug Screen. Data for the wt1 strain (AID 149);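 note: 0% = growth of vehicle-treated wt1 cultures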; details: S. cerevisiae wt1 strain (SPY 50644) growth inhibition, stronger effect = higher value
Summary of the method: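 wt1 yeast, compound-treated; % growth inhibition vs vehicle control.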

[3] = NCI Yeast Anticancer Drug Screen. Data for the rad50EPP+ strain (AID 151);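 note: 0% = growth of vehicle-treated control cultures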; details: S. cerevisiae rad50 mutant strain, stronger effect = higher value
Summary of the method: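 Genetically defined yeast (rad50EPP+, DNA damage repair alteration) is grown with compound, and inhibition of growth is expressed relative to vehicle-treated controls.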

[4] = NCI Yeast Anticancer Drug Screen. Data for the mgt1 strain (AID 153); details: S. cerevisiae mgt1 mutant growth inhibition, stronger effect = higher value
Summary of the method: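 In the mgt1 strain, test compounds were added and growth inhibition was determined relative to vehicle-treated controls.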

[5] = NCI Yeast Anticancer Drug Screen. Data for the rad50 strain (AID 155);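 note: 0% = growth of vehicle-only cultures of the same strain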; details: S. cerevisiae rad50 strain growth inhibition, stronger effect = higher value
Summary of the method: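 Genetically altered yeast (DNA repair pathway); compound treatment; growth inhibition vs vehicle ctrl.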

[6] = NCI Yeast Anticancer Drug Screen. Data for the mec2-1 strain (AID 157); details: S. cerevisiae mec2-1 strain, stronger effect = higher value
Summary of the method: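 Each compound was tested on mec2-1 yeast, a strain altered in DNA damage repair or cell cycle control. Growth inhibition is reported relative to vehicle.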

[7] = NCI Yeast Anticancer Drug Screen. Data for the rad14 strain (AID 159);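 note: 0% = growth of vehicle-treated control cultures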; details: S. cerevisiae rad14 strain growth inhibition, stronger effect = higher value
Summary of the method: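 Test compounds were applied to a repair-deficient yeast strain. Its growth was then compared with that of cultures given vehicle alone, and inhibition was expressed relative to those controls.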

[8] = NCI Yeast Anticancer Drug Screen. Data for the sgs1 mgt1 strain (AID 161);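 note: 0% = growth of cultures given vehicle only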; details: S. cerevisiae sgs1 mgt1 strain, stronger effect = higher value
Summary of the method: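 Genetically altered yeast, compound exposure, growth inhibition relative to vehicle.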

[9] = NCI Yeast Anticancer Drug Screen. Data for the CLN2oe strain (AID 163);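 note: 0% = growth of vehicle-only control cultures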; details: S. cerevisiae CLN2oe strain, stronger effect = higher value
Summary of the method: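 First, the altered yeast strain was treated with each compound; second, its growth was measured; finally, inhibition was derived by comparison with vehicle controls.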

[10] = NCI Yeast Anticancer Drug Screen. Data for the cln2 rad14 strain (AID 165);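 note: 0% = growth equal to vehicle treated cultures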; details: S. cerevisiae cln2 rad14 strain, stronger effect = higher value
Summary of the method: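 Test compounds were added to cln2 rad14 yeast cultures; inhibition of growth was then determined by comparison with vehicle treatment.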

[11] = NCI Yeast Anticancer Drug Screen. Data for the bub3 strain (AID 167); details: S. cerevisiae bub3 mutant strain, stronger effect = higher value
Summary of the method: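 Yeast carrying a defined mutation is treated with each compound, and growth is compared with that of vehicle-exposed cells to give inhibition.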

[12] = NCI Yeast Anticancer Drug Screen. Data for the wt2 strain (AID 169);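 note: 0% = growth of vehicle-treated yeast cultures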; details: S. cerevisiae wt2 strain growth inhibition, stronger effect = higher value
Summary of the method: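 The panel's yeast strains carry defined changes in DNA repair or cell cycle genes. Each strain is grown with compound, and growth loss is scored relative to vehicle.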

[13] = NCI Yeast Anticancer Drug Screen. Data for the mlh1 strain (AID 171);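 note: 0% = growth of vehicle-treated control cultures of the same strain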; details: S. cerevisiae mlh1 strain growth inhibition, stronger effect = higher value
Summary of the method: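 Inhibition values reflect reduced yeast growth in the presence of compound, referenced to vehicle controls, using a strain chosen for its alteration in DNA repair or cell cycle control.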

[14] = NCI Yeast Anticancer Drug Screen. Data for the sgs1 strain (AID 173);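 note: 0% = growth of vehicle-only control cultures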; details: S. cerevisiae sgs1 mutant, stronger effect = higher value
Summary of the method: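 Vehicle-treated cultures served as reference for growth inhibition of a yeast strain altered in DNA damage repair or cell cycle control after compound exposure.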

[15] = NCI Yeast Anticancer Drug Screen. Data for the mlh1 rad18 strain (AID 175); details: S. cerevisiae mlh1 rad18 strain growth inhibition, stronger effect = higher value
Summary of the method: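 Inhibition values reflect reduced growth of mutant yeast versus vehicle-treated controls following compound exposure; the mutations affect DNA damage repair.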

[16] = NCI Yeast Anticancer Drug Screen. Data for the rad18 strain (AID 177); details: S. cerevisiae rad18 mutant growth inhibition, stronger effect = higher value
Summary of the method: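 Steps: expose repair-mutant yeast to compound; measure growth; express as inhibition relative to vehicle control.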

[17] = at 5.0 µM (retest, dose inferred, filed as 0.5)
[18] = at 50.0 µM (retest, dose inferred, filed as 5.0)

Measured: growth inhibition

COc1cc([C@@H]2c3cc4c(cc3[C@@H](Nc3ccc(NC(=O)c5cc([N+](=O)[O-])cn5C)cc3)[C@H]3COC(=O)[C@H]23)OCO4)cc(OC)c1O
67.5% (inactive) and 74.8% (active): [6]; at 50.0 µM
53% (inactive) and 93% (active): [8]; [18]
37% (inactive) and 80% (active): [15]; [17]
62% (inactive) and 95% (active): [15]; [18]
67.5% (inactive) and 75.9% (active): [5]; at 50.0 µM
20.1% (inactive) and 74.3% (active): [15]; at 50.0 µM
46% (inactive) and 90% (active): [11]; [18]
active: [1]; at 3.7 µM 84% | [1]; at 11.0 µM 92% | [1]; at 33.0 µM 91% | [1]; at 100.0 µM 93% | [5]; at 3.7 µM 74% | [5]; [17] 92% and 96% | [5]; at 11.0 µM 88% | [5]; at 33.0 µM 92% | [5]; [18] 95% and 97% | [5]; at 100.0 µM 92% | [6]; [18] 79% and 96% | [6]; at 100.0 µM 74% | [9]; at 100.0 µM 77%
inactive: [1]; at 1.2 µM 25% | [2]; at 1.2 µM 9% | [2]; at 3.7 µM 20% | [2]; at 11.0 µM 26% | [2]; at 33.0 µM 32% | [2]; at 100.0 µM 36% | [3]; at 1.2 µM 4% | [3]; at 3.7 µM 10% | [3]; at 11.0 µM 27% | [3]; at 33.0 µM 14% | [3]; at 100.0 µM 22% | [4]; at 1.2 µM -3% | [4]; at 3.7 µM 5% | [4]; at 11.0 µM 14% | [4]; at 33.0 µM 35% | [4]; at 100.0 µM 41% | [5]; at 1.2 µM 11% | [6]; at 1.2 µM -16% | [6]; at 3.7 µM 6% | [6]; [17] 38% and 52% | [6]; at 11.0 µM 42% | [6]; at 33.0 µM 66% | [7]; at 1.2 µM 4% | [7]; at 3.7 µM 16% | [7]; at 11.0 µM 18% | [7]; at 33.0 µM 50% | [7]; at 100.0 µM 59% | [8]; [17] 16% and 54% | [8]; at 50.0 µM 47.5% and 67% | [9]; at 1.2 µM 19% | [9]; at 3.7 µM 23% | [9]; at 11.0 µM 44% | [9]; at 33.0 µM 58% | [10]; [17] 16% and 22% | [10]; at 50.0 µM 47% and 49.9% | [11]; at 1.2 µM -10% | [11]; at 3.7 µM 0% | [11]; [17] 19% and 42% | [11]; at 11.0 µM 14% | [11]; at 33.0 µM 36% | [11]; at 50.0 µM 26.8% and 51.2% | [11]; at 100.0 µM 43% | [12]; at 1.2 µM -28% | [12]; at 3.7 µM -12% | [12]; at 11.0 µM -8% | [12]; at 33.0 µM 6% | [12]; at 100.0 µM 17% | [13]; at 1.2 µM -15% | [13]; at 3.7 µM 5% | [13]; at 11.0 µM 22% | [13]; at 33.0 µM 39% | [13]; at 100.0 µM 53% | [14]; at 1.2 µM -6% | [14]; at 3.7 µM 6% | [14]; at 11.0 µM 30% | [14]; at 33.0 µM 44% | [14]; at 100.0 µM 49% | [16]; at 1.2 µM -9% | [16]; at 3.7 µM 3% | [16]; at 11.0 µM 27% | [16]; at 33.0 µM 43% | [16]; at 100.0 µM 53%
50% (inactive) and 84% (active): [10]; [18]

COc1cc(C2c3cc4c(cc3OC(OC(C)=O)C2C)OCO4)cc(OC)c1OC (stereo unspecified)
active: [1]; at 100.0 µM 82% | [5]; at 100.0 µM 77% | [9]; at 100.0 µM 72% | [11]; at 100.0 µM 89% | [14]; at 100.0 µM 79% | [16]; at 100.0 µM 85%
inactive: [1]; at 1.2 µM -1% | [1]; at 3.7 µM -2% | [1]; at 11.0 µM -2% | [1]; at 33.0 µM -5% | [2]; at 1.2 µM -2% | [2]; at 3.7 µM -3% | [2]; at 11.0 µM -5% | [2]; at 33.0 µM -11% | [2]; at 100.0 µM 56% | [3]; at 1.2 µM -3% | [3]; at 3.7 µM -1% | [3]; at 11.0 µM 1% | [3]; at 33.0 µM -1% | [3]; at 100.0 µM 5% | [4]; at 1.2 µM -2% | [4]; at 3.7 µM -1% | [4]; at 11.0 µM -10% | [4]; at 33.0 µM -12% | [4]; at 100.0 µM 43% | [5]; at 1.2 µM -1% | [5]; at 3.7 µM -1% | [5]; [17] 1% | [5]; at 11.0 µM -5% | [5]; at 33.0 µM -5% | [5]; [18] 49% | [5]; at 50.0 µM -0.3% | [6]; at 1.2 µM -6% | [6]; at 3.7 µM 0% | [6]; [17] -4% | [6]; at 11.0 µM -1% | [6]; at 33.0 µM -5% | [6]; [18] 5% | [6]; at 50.0 µM 2.6% | [6]; at 100.0 µM 56% | [7]; at 1.2 µM -3% | [7]; at 3.7 µM -4% | [7]; at 11.0 µM -11% | [7]; at 33.0 µM -10% | [7]; at 100.0 µM 52% | [8]; [17] -8% | [8]; [18] 29% | [8]; at 50.0 µM -4.55% | [9]; at 1.2 µM -7% | [9]; at 3.7 µM -7% | [9]; at 11.0 µM -18% | [9]; at 33.0 µM -13% | [10]; [17] -14% | [10]; [18] 3% | [10]; at 50.0 µM -13.1% | [11]; at 1.2 µM 5% | [11]; at 3.7 µM 5% | [11]; [17] 17% | [11]; at 11.0 µM 22% | [11]; at 33.0 µM 38% | [11]; [18] 58% | [11]; at 50.0 µM 35.6% | [12]; at 1.2 µM -2% | [12]; at 3.7 µM -5% | [12]; at 11.0 µM -6% | [12]; at 33.0 µM -13% | [12]; at 100.0 µM 66% | [13]; at 1.2 µM -2% | [13]; at 3.7 µM -5% | [13]; at 11.0 µM -2% | [13]; at 33.0 µM -7% | [13]; at 100.0 µM 69% | [14]; at 1.2 µM -3% | [14]; at 3.7 µM -2% | [14]; at 11.0 µM -3% | [14]; at 33.0 µM -3% | [15]; [17] -4% | [15]; [18] 23% | [15]; at 50.0 µM -2.5% | [16]; at 1.2 µM -3% | [16]; at 3.7 µM -4% | [16]; at 11.0 µM 1% | [16]; at 33.0 µM 5%
